A selection: hits, their analogues and other compounds. The true share with any hit is near 7.2%.
A1 inh: inhibitors of the anti-apoptotic protein A1, read as caspase activation; caspase activation, % (no concentration beside the values); 0.066% of 330,000 active; AID 2462; MEF A1-2A-BIM cells, Caspase-Glo 3/7 luminescence, 3 h; percent of clofoctol response, vehicle zero;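 active means over half of replicate activation scores above 10%, or exactly half above 10 with the replicate mean above 10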
Efflux pump inh: antifungal efflux pump inhibition, Nile Red retention. inhibition, % at 10 µM. AID 485275. S. cerevisiae Candida pump triplex. 0.44% of 330,000 active;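 active means plate passing quality check with inhibition over a set limit, or well fluorescence over plate mean plus 4 SD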;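 further: Nile Red retained in pooled yeast measured as flow cytometry median fluorescence; 0% = buffer negative control and 100% = Enniatin B positive control; higher means more Nile Red kept so more efflux inhibition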
ALR inh: inhibitors of human sulfhydryl oxidase ALR | P55789 | purified ALR, DTT oxidation, H2O2 HRP-luminol luminescence | inhibition, % (no concentration beside the values) | 3.8% of 290,000 active | AID 485317;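 active means mean replicate inhibition above about 79%, with every replicate also reaching it, limit read from the data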
Mot1-301 SUMO: blocks SUMOylation pathway, rescuing yeast Mot1-301 growth; S. cerevisiae Mot1-301 growth rescue, ATP luminescence, 38.5C; percent above DMSO median, 100 means doubled; growth rescue, % at 18.8 µM; 1% of 320,000 active; AID 2716;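 active means every valid replicate shows activation above 250% relative to neutral control wells; inactive means the rest, any valid replicate at or below 250%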;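 further: OY570 slx delta 5 strain wells were the positive control but not used for scaling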
VLA-4 inh: inhibition in a human VLA-4 binding assay; 0.2% of 330,000 active; P13612; inhibition, % (about 7 µM as worked out from the volumes in the protocol); AID 2557; VLA-4 expressing cells, ligand binding flow cytometry; in the data active means inhibition above about 50%
Target sequence (P13612 whole entry, looked up): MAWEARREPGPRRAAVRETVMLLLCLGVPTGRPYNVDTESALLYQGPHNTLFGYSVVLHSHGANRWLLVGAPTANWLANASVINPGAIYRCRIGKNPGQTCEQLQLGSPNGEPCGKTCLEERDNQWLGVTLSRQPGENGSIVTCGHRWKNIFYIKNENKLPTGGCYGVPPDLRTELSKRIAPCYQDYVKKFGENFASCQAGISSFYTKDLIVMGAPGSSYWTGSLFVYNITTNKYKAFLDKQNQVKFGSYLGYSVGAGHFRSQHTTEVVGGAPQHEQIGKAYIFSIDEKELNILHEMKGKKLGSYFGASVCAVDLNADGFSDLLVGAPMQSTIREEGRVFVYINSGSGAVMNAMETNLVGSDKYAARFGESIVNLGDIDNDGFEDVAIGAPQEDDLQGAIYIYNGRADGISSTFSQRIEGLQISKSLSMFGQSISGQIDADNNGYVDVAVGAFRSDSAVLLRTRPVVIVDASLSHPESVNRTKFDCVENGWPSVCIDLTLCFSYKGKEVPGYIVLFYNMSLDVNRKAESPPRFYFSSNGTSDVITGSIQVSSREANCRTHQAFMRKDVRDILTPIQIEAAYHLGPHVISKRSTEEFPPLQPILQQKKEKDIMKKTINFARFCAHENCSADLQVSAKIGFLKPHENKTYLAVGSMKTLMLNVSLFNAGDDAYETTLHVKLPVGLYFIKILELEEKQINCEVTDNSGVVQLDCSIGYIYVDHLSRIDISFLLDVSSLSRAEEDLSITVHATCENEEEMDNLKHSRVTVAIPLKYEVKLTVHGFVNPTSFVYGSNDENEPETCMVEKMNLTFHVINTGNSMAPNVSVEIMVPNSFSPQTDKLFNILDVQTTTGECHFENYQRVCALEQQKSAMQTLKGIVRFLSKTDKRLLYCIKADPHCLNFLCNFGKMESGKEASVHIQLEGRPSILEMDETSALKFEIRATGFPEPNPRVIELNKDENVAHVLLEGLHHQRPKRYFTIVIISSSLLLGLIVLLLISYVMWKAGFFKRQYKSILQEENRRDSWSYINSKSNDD
AHR act: activators of human aryl hydrocarbon receptor. P35869. AHR-responsive luciferase reporter cells, luminescence. activation, % at 5 µM. 2.5% of 320,000 active. AID 2796; in the data active means activation above about 47%;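 further: 0% = vehicle wells and 100% = reference agonist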
AHR act confirm: human AHR activation, confirmation; activation, % at 9 µM; shares compounds with AHR act; 87% of 2,300 active; human cells, AHR-responsive luciferase reporter, luminescence; AID 2845; in the data active means activation above about 49%;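 further: HepG2 hepatoma cells carrying a DRE-driven firefly luciferase reporter; 0% = vehicle wells and 100% = reference agonist wells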
PXR counter: activates human PXR in AHR activator counter-screen; 88% of 2,300 active; shares compounds with AHR act; AID 434939; cell-based PXR reporter, luciferase luminescence; activation, % at 11.6 µM; in the data active means activation above about 11%;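 further: human hepatoma DPX-2 cells expressing full-length human PXR; 0% = DMSO and 100% = reference agonist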
Yeast cmpd fluor: counter-screen for efflux pump inhibitors: compound fluorescence. S. cerevisiae AD/pABC3, flow cytometry. fluorescence ratio to DMSO, % at 10 µM. 4% of 1,700 active. shares compounds with Efflux pump inh;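 active means fluorescence ratio to DMSO above its plate's cutoff, the plate mean ratio plus 5 SD, cut at about 210% in these data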;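 further: unstained yeast with no Nile Red so the signal is compound autofluorescence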
Mdr1 pump inh: Candida Mdr1 efflux pump inhibition; shares compounds with Efflux pump inh; S. cerevisiae AD/CaMDR1, Nile Red efflux, flow cytometry; inhibition, % at 10 µM; 1% of 1,700 active; in the data active means inhibition above about 26%;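 further: 0% = DMSO vehicle and 100% = reference inhibitor; higher means more Nile Red retained so more efflux inhibition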
Cdr2 pump inh: Candida Cdr2 efflux pump inhibition; S. cerevisiae AD/CaCDR2, Nile Red retention, flow cytometry; 4% of 1,700 active; Nile Red retention ratio vs DMSO, % at 10 µM; shares compounds with Efflux pump inh; AID 588520; in the data active means Nile Red retention ratio vs DMSO above about 190%;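 further: higher ratio means more blocking of Cdr2 efflux of the dye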
CaCdr1 efflux inh: Candida Cdr1 efflux pump inhibition; shares compounds with Efflux pump inh; S. cerevisiae AD/CaCDR1, Nile Red efflux, flow cytometry; inhibition, % at 10 µM; 1% of 1,700 active;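 active means inhibition above the screen-wide mean plus twice its standard deviation, cut at about 32% in these data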
Active calls of the source: *; . = no result given.

SMILES	A1 inh	Efflux pump inh	ALR inh	Mot1-301 SUMO	VLA-4 inh	AHR act	AHR act confirm	PXR counter	others
COc1ccc(/C=C/c2nc(-c3ccccc3O)n[nH]2)cc1	-6	0	10	-7	0	94*	46	6
Cc1cc2cc(C)c(NCCNC(=O)c3cccs3)nc2cc1C	0	0	-2	-5	-3	97*	64*	22*
Nc1ccccc1C#Cc1ccc2[nH]ccc2c1	0	0	97*	-8	-5	94*	120*	24*
COc1cccc2sc(Nc3nnc(-c4cccs4)o3)nc12	-6	0.7*	33	1	7	106*	97*	18*	Yeast cmpd fluor=94;Mdr1 pump inh=0;Cdr2 pump inh=91;CaCdr1 efflux inh=0
COc1ccc(/C(C)=N/NC(=S)Nc2cc(C)ccc2C)cc1	-1	0	-11	12	3	25	.	.
Cc1ccc(C)c(NC(=O)CN(C)C(=O)/C=C/c2ccco2)c1	-7	0	-2	1	0	-1	.	.
COc1ccc(C(=O)Nc2ccc3ccccc3c2)c(OC)c1	-12	0	-7	5	12	85*	96*	9
COc1ccccc1-c1nc(-c2ccncc2)no1	-7	0	-4	21	11	80*	83*	35*
O=C(CCC(=O)c1ccc(F)cc1)Nc1cc(Cl)cc(Cl)c1	0	0	-3	7	15	8	.	.
COc1cccc(-c2nc(CS(=O)(=O)CC(=O)NCc3ccccc3)c(C)o2)c1	0	0	.	-6	3	2	.	.
O=C(NCc1ccco1)c1cc(S(=O)(=O)N2CCCc3ccccc32)ccc1Cl	-1	0	4	256	14	2	.	.
COc1ccc(NC(=O)CN(C)C2CCS(=O)(=O)C2)cc1 (centres undefined)	0	0	-2	15	-1	0	.	.
COc1ccc(C(c2nnnn2Cc2cccs2)N2CCN(c3ccc(F)cc3)CC2)cc1OC (centres undefined)	2	0	2	.	-9	0	.	.
COc1cc2ccccc2cc1C(=O)Nc1ccc(C)cc1	0	0	0	-16	4	83*	92*	.
CC(=O)N(Cc1ccco1)c1nc(C(=O)Nc2ccc(Cl)cc2)c(C)s1	-1	-1	18	8	-2	90*	66*	63*
Cc1c(C(c2ccc(O)cc2)c2c(C)n(C)n(-c3ccccc3)c2=O)c(=O)n(-c2ccccc2)n1C	0	0	3	-6	10	-1	.	.
O=C(CN1C2CCCC1CC(NC(=O)c1ccccc1)C2)Nc1ccccc1 (centres undefined)	0	0	-8	12	4	3	.	.
Cn1c(C(=O)N2CCC(C(N)=O)CC2)cc2cc(Cl)ccc21	1	0	.	293	12	101*	116*	.
Cc1ccc(C(=O)Nc2nnc(-c3ccncc3)o2)cc1	0	0	-11	7	8	9	.	.
Cc1cc(NC(=O)CCC(=O)N(Cc2ccco2)C(C(=O)NC2CCCCC2)c2ccccc2)no1 (centres undefined)	0	0	-5	-15	-1	1	.	.	Yeast cmpd fluor=104;Mdr1 pump inh=0;Cdr2 pump inh=119;CaCdr1 efflux inh=0
CN(c1nc(-c2ccccc2)cs1)C1CCS(=O)(=O)C1 (centres undefined)	-1	0	0	4	-2	1	.	.
CCn1ncc(Br)c1C(=O)Nc1ccccc1C(F)(F)F	0	0	-10	1	-3	88*	92*	23*
COc1cc(C(=O)Nc2ccccn2)cc(OC)c1OC	0	0	-5	-8	-7	22	.	.
COc1ccccc1C(=O)NCC(c1ccco1)N1CCc2ccccc21 (centres undefined)	0	0	.	11	2	19	.	.
Nc1cc(-c2ccc(Br)cc2)[nH]n1	0	0	.	-6	21	84*	132*	11*
SMILES	A1 inh	Efflux pump inh	ALR inh	Mot1-301 SUMO	VLA-4 inh	AHR act	AHR act confirm	PXR counter	others
O=C(Cn1cnc([N+](=O)[O-])c1)NC1CCCC1	0	0	-1	160	-8	7	.	.
O=C(CCN1C(=O)c2ccccc2C1=O)Nc1ccc(-c2cn3ccsc3n2)cc1	-2	0	-21	-6	15	102*	125*	25*
Cn1c(CN2CCOCC2)nc2cc(NC(=O)COc3ccccc3)ccc21	-2	0	54	23	-1	1	.	.
c1ccc(-c2ccc3c(c2)c2c4n3CCN=C4CCC2)cc1	.	0.3*	-23	129	1	93*	84*	11*	Yeast cmpd fluor=103;Mdr1 pump inh=0;Cdr2 pump inh=106;CaCdr1 efflux inh=0
Cc1ccc(-c2noc(-c3cc4ccccc4oc3=O)n2)cc1	-1	0	-17	.	11	1	.	.
Cc1[nH]c2ccccc2c1/C=N/NC(=O)Nc1ccccc1	1	0	11	3	3	95*	136*	46*
O=C(C[n+]1ccc(CCSc2ccc(F)cc2)cc1)c1ccccc1	1	0	27	-43	6	3	.	.
O=[N+]([O-])c1cccc2ccc(/C=C/c3ccc(F)cc3)nc12	1	0	-16	41	-2	186*	229*	19*
O=C(Nc1ccc(Br)cc1)c1cccc(-n2cnnn2)c1	1	0	0	-4	1	91*	103*	29*
COc1ccccc1OCC(O)CN1CCN(C(=O)c2ccccc2)CC1 (centres undefined)	1	0	0	-11	1	18	.	.
CCc1ccc(NC(=O)c2ccc3nc(N)sc3c2)cc1	0	0	91*	-10	-3	99*	51*	18*
NC(=S)NNC(=O)Nc1cccc(Cl)c1	1	1	23	2	5	-3	.	.
O=C(NCCc1ccccc1)c1c[nH]c2c(F)cccc2c1=O	0	0	.	18	3	141*	130*	83*
CC(=O)c1ccccc1NC(=O)c1ccc2c(c1)NC(=O)C(C)S2 (centres undefined)	-1	0	-2	10	-9	122*	143*	152*

Assay outcomes: PubChem BioAssay, several laboratories
